High-throughput results deposited in PubChem by National Center for Advancing Translational Sciences (NCATS).
Hits are enriched below; roughly 10% of the tested compounds scored in any of these assays.
Sfp PPTase inh: Sfp phosphopantetheinyl transferase inhibition. Q9F4F7. Biochemical Sfp PPTase activity, qHTS. Potency, µM, hits mostly inhibitors. 3.5% of 310,000 active;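 also: the enzyme is Sfp with the accession as filed and its product quenches rhodamine fluorescence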
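Step 1, compound plus 15 nM Sfp-PPTase, 15 min, room temperature. Step 2, add rhodamine-CoA (5 uM) and BHQ-2-YbbR (12.5 uM). Step 3, read 525/598 nm fluorescence at 0 and 30 min.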
G9a inh: blocks human histone lysine methyltransferase G9a; G9a H3K9 monomethylation, AlphaScreen, 2 h; Potency, µM (titrated, usually from 102 µM), hits mostly inhibitors; 8.8% of 350,000 active; AID 504332; also: nearly all actives have a fitted effect of over 75% in size
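G9a (20 nM) was preincubated 15 min with compound, then reacted 2 h at room temperature with 500 nM biotin-H3K9 peptide and 20 µM SAM. Monomethyl-H3K9 detected by AlphaScreen using anti-H3K9me1 antibody.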
Mm-Cpn inhibitor: inhibitors of Methanococcus maripaludis chaperonin TRiC (MmCpn); AID 504842; purified Mm-Cpn ATPase, ADP Transcreener TR-FRET; 0.031% of 330,000 active; Potency, µM (series often up to 76.9 µM), usual class: inhibitors; also: nearly all actives have a fitted effect of over 80% in size
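Quantitative HTS used 25 nM Mm-CPN and 10 uM ATP in magnesium/KCl Tris buffer, pH 7.4, with 1 mM DTT. Hydrolysis ran 30 min at 37°C; ADP was read by HTRF.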
VDR inh: blocks the human vitamin D receptor | P11473 | VDR-SRC2-3 peptide fluorescence polarization, 2 h | Potency, µM, actives largely listed as inhibitors | 0.93% of 400,000 active | AID 504847
Target sequence (P11473 whole entry, looked up): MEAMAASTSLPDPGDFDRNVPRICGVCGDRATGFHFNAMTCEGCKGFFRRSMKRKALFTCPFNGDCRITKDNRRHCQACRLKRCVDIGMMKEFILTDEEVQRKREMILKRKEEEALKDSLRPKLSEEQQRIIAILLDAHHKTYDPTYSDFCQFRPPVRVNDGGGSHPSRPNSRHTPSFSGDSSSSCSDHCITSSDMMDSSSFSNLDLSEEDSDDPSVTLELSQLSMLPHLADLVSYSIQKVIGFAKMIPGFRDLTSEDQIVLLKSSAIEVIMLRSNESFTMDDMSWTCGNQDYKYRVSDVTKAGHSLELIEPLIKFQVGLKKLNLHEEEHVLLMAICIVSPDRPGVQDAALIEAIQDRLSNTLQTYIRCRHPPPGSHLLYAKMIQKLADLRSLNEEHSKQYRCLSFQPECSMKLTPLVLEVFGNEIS
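VDR–SRC2-3 interaction, FP format. Cmpds 23 nl via pintool, brief spin, 2 h ambient incubation.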
CCT chaperon mod: changes cytosolic chaperonin activity. 0.3% of 360,000 active. activity change, % (test concentration not listed), hits read low. purified chaperonin ATPase assay, HTRF ADP detection, 30 min; in the data active = activity change below about -30%
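TRiC at 40 or 20 nM final (batch-dependent) in 30 mM Tris pH 7.4, 100 mM KCl, 5 mM MgCl2, 1 mM DTT, with compound at single 76 uM and 10 uM ATP, 30 min at 37 deg C. ADP detected by HTRF Transcreener, 665/615 ratio.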
PLK1 PBD block: PLK1 (human) polo-box domain binding inhibition | P53350 | Plk1 PBD binding of FITC phosphopeptide, fluorescence polarization | Potency, µM, usual class: inhibitors | 2.8% of 360,000 active | AID 720504; also: series mostly up to about 57 µM; nearly all actives have a fitted effect of over 65% in size
Numbers stand for hits; n = inactive; u = inconclusive; x = no result given; [ ] = another dose, or the depositor's remark. Unless noted, calls follow the shape of the dose curve; as a rule, active = well fitted curve in the direction sought with a large enough effect; inconclusive = small, poorly fitted or top-dose-only effect, or another doubt; inactive = no such curve, though single readings can be large; an effect the other way counts as inactive or inconclusive.

SMILES	Sfp PPTase inh	G9a inh	Mm-Cpn inhibitor	VDR inh	CCT chaperon mod	PLK1 PBD block
CSc1ccc(CN2C(=O)NC3(CCCCC3)C2=O)cc1	n	n	n	n	n	n
C[C@@H](O)[C@@H]1C(=O)N2C(C(=O)O)=C([C@H]3CCCO3)S[C@H]12	79µM	n[12.7 µM]	x	x	x	x
CCOC(=O)c1ccc(NC(=O)C2=C(C)C(=O)OC23CCCCCC3)cc1	x	n	x	n	x	x
CN1CCN(S(=O)(=O)c2ccc(NC(=S)NC(=O)c3ccccc3)cc2)CC1	u	u	n	n	n	26.7µM
CC(NC(=O)/C(C#N)=C/c1ccc(Cl)c([N+](=O)[O-])c1)c1ccccc1 (stereo not drawn)	25µM	u	n	u	n	12µM
COc1ccccc1CNC(=O)c1ccc2c(c1)nc(C)n2-c1ccccc1OC	x	u	x	n	x	x
COc1ccc(C(=O)c2sc(Nc3ccccc3)nc2N)cc1OC	n	70.8µM	n	n	n	n
O=C(O)C1CN(c2ncccc2[N+](=O)[O-])C1	n	n	n	u	n	13µM
COC(=O)c1cc(=O)n(CCc2ccc(OC)cc2)c(=Nc2ccc(F)c(Cl)c2)s1	n	u	n	n	n	n
COCCn1c(=S)[nH]c2sc3c(c2c1=O)CCC(C)C3 (stereo not drawn)	n	20µM	n	n	n	u
Cc1ccc(C(=O)Nc2ccccc2C(=O)OCc2cc(=O)n3nc(C4CC4)sc3n2)cc1	x	n[12.7 µM]	x	n	x	x
CCNC(=O)CC1C(=O)N(c2ccc(C)cc2)C(=O)N1Cc1ccc(C)cc1 (stereo not drawn)	x	n	x	n	x	x
COc1cc2c(cc1[N+](=O)[O-])-c1ccc([N+](=O)[O-])cc1C2=NNC(N)=S	x	x	x	x	n	9.5µM
Cc1ccc(CCNC(c2ccc(F)cc2)c2nnc(-c3ccccc3Cl)o2)cc1 (stereo not drawn)	x	n	x	n	x	x
CCOc1cc(NC(=O)c2ccccn2)c(OCC)cc1NC(=O)c1ccccc1	n	n	n	n	n	n
CCc1nn(CC(=O)NC(C)CCc2ccccc2)c(=O)c2cc3occc3n12 (stereo not drawn)	n	n	n	u	n	23.8µM
O=C1C2CC=CCC2C(=O)N1c1ccc(NCCc2ccc(O)cc2)c([N+](=O)[O-])c1 (stereo not drawn)	n	39.8µM	n	n	n	n
CC(C)OCCCNC(=O)CN1C(=O)COc2ccc(S(=O)(=O)N3CCOCC3)cc21	x	u	x	n	x	x
CCc1ccc(OCC2c3cc(OC)c(OC)cc3CCN2C(=O)COc2ccccc2)cc1 (stereo not drawn)	x	n	x	n	x	x
COc1ccc(C(=O)Nc2ccc(S(=O)(=O)Nc3onc(C)c3C)cc2)c(OC)c1	n	u	n	n	-35	n
Cc1cccc(NC(=O)Cn2c(=O)n(Cc3ccccc3)c(=O)c3sc4ccccc4c32)c1	x	n	x	n	x	x
CCN(CC)CCOC(=O)[C@@H](Cc1cccc2ccccc12)C[C@@H]1CCCO1	n	n[21.5 µM]	x	n	x	x
COn1cnnc1-c1ccccc1	n	13µM	n	n	n	n
CCc1nn(CCCC(=O)N2CCN(c3cccc(C)c3C)CC2)c(=O)c2cc3occc3n12	n	70.8µM	n	u	n	n
O=C(COc1ccc([N+](=O)[O-])cc1)N/N=C/c1ccccn1	79.4µM	n	n	n	n	n
SMILES	Sfp PPTase inh	G9a inh	Mm-Cpn inhibitor	VDR inh	CCT chaperon mod	PLK1 PBD block
O=C1CCCC2=C1C(c1ccncc1)n1c(nc3ccccc31)N2 (stereo not drawn)	n	x	n	u	n	27µM
Cc1cc(OC(=O)c2ccccc2Br)cc(=O)n1C	n	n[12.7 µM]	n	n	n	21µM
CCC(=O)Nc1nc(C)nc(C)c1C(C)=O	n	44.7µM	n	n	n	n
CCOC(=O)c1cccc(NC(=O)Cn2c(=O)nc(-c3ccccc3F)c3cc(Cl)ccc32)c1	x	n	x	n	x	x
Cc1nn2c3c(cnc2c1-c1ccccc1)C(=O)CC(c1ccccc1)C3 (stereo not drawn)	n	n	n	n	n	n
CCC(C)NC(=S)Nc1ccc2nc(N3CCN(CC)CC3)cc(C)c2c1 (stereo not drawn)	n	u	n	n	n	n
Cc1ccc(-n2cnc3c(sc4nc(N5CCOCC5)c5c(c43)CCCC5)c2=O)cc1	n	50.1µM	n	n	n	n
N/C(=N\OC(=O)Cc1ccccc1)c1ccccn1	n	n	n	n	n	12µM
COc1ccc(-c2cc(C(=O)Nc3cc(C(F)(F)F)ccc3Cl)no2)cc1	x	n	x	n	x	x
CCOc1ccc(NC(=O)CSc2nccn2C2CCCC2)cc1	x	n	x	n	x	x
CN(Cc1nccn1C)C(=O)c1cc(COc2cccc(C(F)(F)F)c2)on1	n	n	n	n	n	n
